Screens deposited in PubChem BioAssay by National Center for Advancing Translational Sciences (NCATS).
A selection: hits, their analogues and other compounds. The true share with any hit is near 19%.
IL-1B inflam inh: inflammasome signaling inhibition, IL-1 beta readout; THP-1 LPS/ATP IL-1B secretion, AlphaLISA, 16 h; stronger effect = lower value; activity change, % at 57.5 µM; 360,000 tested, 4.7% active; in the data active = activity change below about -50%; inconclusive = mostly about -30% to -49%; note: % is set by controls: 0 for no effect and ±100 for the full control effect
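THP-1 cells pretreated 1 hr with compounds (up to 57.5 uM final), then stimulated with LPS (250 ng/mL final) plus ATP (1.25 mM final); secreted IL-1B measured by AlphaLISA after 16 hr, decreased signal indicating inhibition.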
DT40 TDP1 CPT: DT40-hTDP1 cell growth loss with CPT. chicken DT40 Tdp1-/-;hTDP1 cells + 20 nM CPT, ATP luminescence, 48 h. 420,000 tested, 12% active. Potency, µM (highest dose often 46.2 µM), for the others: at the highest dose activity change, negative = growth inhibition, usual class: inhibitors; note: potency is the fitted concentration of half-maximal effect; % is set by controls: 0 for no effect and ±100 for the full control effect; nearly all actives have a fitted effect of over 55% in size
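Chicken DT40 Tdp1-/- cells stably complemented with human TDP1 were seeded at 400 cells/well in medium containing 20 nM camptothecin, exposed to pin-transferred compounds, and grown at 37 °C for at least 48 hr. Viability was read as ATP luminescence.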
DT40 TDP1 no CPT: qHTS for Inhibitors of human tyrosyl-DNA phosphodiesterase 1 (TDP1): qHTS in cells in absence of CPT; DT40 Tdp1-/- hTDP1 cells, no CPT, ATP luminescence, 48 h; Potency, µM (doses to about 46.2 µM), inactives show top-dose activity change, negative = growth inhibition, actives largely listed as inhibitors; 420,000 tested, 15% active; note: potency is the fitted concentration of half-maximal effect; % is set by controls: 0 for no effect and ±100 for the full control effect; nearly all actives have a fitted effect of over 55% in size
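Chicken DT40 Tdp1-/- cells complemented with human TDP1, screened without camptothecin (DMSO vehicle only), 400 cells/well. Compounds pin-transferred, cells incubated at 37 °C for at least 48 hr. Growth read as ATP-dependent luminescence (CellTiter-Glo, 30 min at RT).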
SW480 rereplic: inducers of DNA re-replication in SW480 colon cancer cells; SW480 DNA re-replication, Hoechst DNA content imaging, 48 h; Potency, µM (titrated, usually from 46.1 µM), for inactives: at the top dose re-replication activation, most hits filed as activators; 340,000 tested, 1.8% active; AID 624297; note: potency is the fitted concentration of half-maximal effect; % of control where 0% means no effect; nearly all actives have a fitted effect of over 55% in size
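Image-based read-out: total Hoechst fluorescence of nuclei (405 nm excitation, 500-530 nm emission), with hits raising the fraction of high-intensity nuclei. SW480 colon cells incubated 48 hr with compounds at 37 C.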
MCF10A rereplic: DNA re-replication induction in MCF 10a cells; MCF 10A DNA re-replication, Hoechst nuclear intensity, 48 h; Potency, µM (doses to about 46.1 µM), without a hit: at the highest dose activity, positive = re-replication, hits mostly activators; 350,000 tested, 2.9% active; AID 624296; note: potency is the fitted concentration of half-maximal effect; % of control where 0% means no effect; nearly all actives have a fitted effect of over 50% in size
BCR signal inh: inhibitors of chronic active B-cell receptor signaling | ABC-DLBCL IkBa-CBG/CBR reporter, luminescence ratio, 4 h | Potency, µM (titrated, usually from 46.1 µM), without a hit: at the highest dose activity change, negative = inhibition, actives largely listed as inhibitors | 340,000 tested, 0.05% active | AID 493014; active = well fitted inhibition curve with a large enough effect in the signal ratio, with a control signal flat, not every such curve was filed as active; inconclusive = small, poorly fitted or top-dose-only effect, or effect the other way, or a change in a side signal; the % refers to the signal ratio;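 note: potency is the fitted concentration of half-maximal effect; plate controls were basal doxycycline-induced cells for no effect and cells given 10 µM MG132 for full effect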
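TMD8 ABC-DLBCL cells carrying doxycycline-inducible green luciferase fused to IkappaBalpha plus unfused red luciferase were exposed to compounds (up to 46 uM) for 4 hrs at 37C. Activity came from the overlap-corrected green/red luminescence ratio.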
* = called active by the depositor; ? = inconclusive; . = not tested or not shown. Unless noted, calls come from the whole dose curve; as a rule, active = well fitted curve in the direction sought with a large enough effect; inconclusive = small, poorly fitted or top-dose-only effect, or another doubt; inactive = no such curve, though single readings can be large; an effect the other way counts as inactive or inconclusive.

SMILES	IL-1B inflam inh	DT40 TDP1 CPT	DT40 TDP1 no CPT	SW480 rereplic	MCF10A rereplic	BCR signal inh
Cc1cccc(C(=O)Nc2nnc(SCc3cc(=O)n4cccc(C)c4n3)s2)c1	.	5.9%	1.7%	.	.	.
CSc1ncccc1C(=O)NNC(=O)c1ccc(NS(=O)(=O)c2cccs2)cc1	-5.8	0.0%	8.7%	1.2%	5.0%	4.4%
CN(C)c1ccc(N=Nc2ccccc2C(=O)OCC(=O)NCC2CCCCC2)cc1	?	?	20.6µM*	16.6%	18.5%	14.2%
N#CCSc1nnc(N)s1	12.2	6.5%	-1.0%	-5.7%	-18.6%	3.5%
COc1ccccc1CNc1ncnc2cc(Cl)ccc12	54.5	?	?	-1.8%	0.5%	?
COc1ccc(C(=O)CCc2ccc(OC)c(OC)c2)cc1	-1.5	?	18.4µM*	-1.2%	9.1%	.
COc1ccc2nc(C)cc(Nc3ccccc3O)c2c1	?	23.1µM*	?	3.9%	-9.2%	?
CC(=O)NC(CC(=O)Nc1nc(-c2ccc(N(C)S(C)(=O)=O)cc2)cs1)c1ccccc1 (configuration not stated)	?	20.6µM*	16.4µM*	10.7%	?	0.4%
CC(C)Oc1ccc(S(=O)(=O)N2CCOCC2)cc1NC(=O)CSC(=S)N1CCCC1	-28.1	?	20.6µM*	.	.	.
O=[N+]([O-])c1ccc(S(=O)(=O)Nc2ccc(-c3ccccc3)cc2)cc1	-3.1	?	13µM*	.	.	.
S=C1NC2(CCCCC2)NN1c1ccccc1	22.5	23.1%	?	20.8%	15.1%	?
CNC[C@@H](C)NC[C@@H](Cc1ccccc1)NCCc1ccccc1	?	8.2µM*	4.61µM*	0.366µM*	-35.0%	?
Cc1ccc2nc(CSc3nc(C)cc(C)c3C#N)[nH]c2c1	26.9	?	?	4.61µM*	1.84µM*	?
COc1ccc(-c2ccc(SCC(=O)Nc3cccc(C(C)=O)c3)nn2)cc1OC	-86.1*	13µM*	18.4µM*	0.2%	3.0%	?
O=C(/C=C/c1ccc(O)cc1)c1ccc(NC2=C(N3CCCCC3)C(=O)c3ccccc3C2=O)cc1	?	1.3µM*	1.64µM*	?	6.51µM*	?
Cc1cc(O)c(CN2CCN(S(=O)(=O)c3cccs3)CC2)cc1C(C)C	16.3	23.1µM*	?	1.6%	9.7%	0.4%
O=C(/C=C/Nc1ccc(Br)cn1)c1cccc(OC(F)F)c1	-7.7	?	?	?	?	-2.9%
COc1cc(NC(=O)N(Cc2ccco2)C2CCN(C(C)=O)CC2)cc(OC)c1OC	.	-2.1%	-12.5%	.	.	.
Cc1c(C(=O)NCc2ccc3c(c2)OCO3)sc(=O)n1Cc1ccc(-c2ccccc2)cc1	0.0	?	-23.3%	.	.	.
Nc1[nH]c(C(=O)c2ccccc2)c(-c2ccncc2)c1C(=O)NCc1ccc(Cl)cc1	2.0	7.3%	-8.3%	.	.	.
CCC/C=C/c1ccc(CN2C(CC(C)C)C(=O)N(Cc3cn(CC4CCCCC4)nn3)CCS2(=O)=O)cc1 (configuration not stated)	-3.2	?	23.1µM*	.	.	.
CC(=O)Oc1cc(C(=O)OCC(=O)NC23CC4CC(CC(C4)C2)C3)cc(OC(C)=O)c1OC(C)=O	123.8	5.8µM*	?	-22.9%	-8.1%	.
O=C1/C(=C/c2ccc(N3CCOCC3)o2)SC(=Nc2ccccc2)N1CCc1c[nH]c2ccccc12	-99.5*	2.91µM*	2.06µM*	?	?	?
Cc1ccc(OCc2cnc(Cl)s2)c(C)c1	8.8	-20.4%	-7.5%	-2.0%	-0.6%	1.2%
